This passage reports composite z-score results from PubChem BioAssay.

The first test concerns Human papillomavirus type 1a E7 protein (residues 1-88). Put plainly: HPV1a E7 small-molecule binders, primary screen, biochemical, small-molecule microarray, residues 1-88, 635 nm (AID 1129). The following applies: small-molecule microarray binding, fluorescence 635 nm; higher = more signal.
`[N-]=[N+]=NCc1ccccc1[C@@H]1OC(c2ccc(OCCCO)cc2)=N[C@]1(Cc1ccccc1)C(=O)NCC(O)CO` (stereo not given in full) registered a composite z-score of 1.19. Compound `COc1cc2c(cc1OC)CN(C(=O)[C@H]1[C@@H]3C(=O)O[C@@H](c4ccccc4)[C@@H](c4ccccc4)N3[C@@H](c3ccc(O)cc3)[C@]13C(=O)Nc1ccc(C#CCCO)cc13)CC2` returned a composite z-score of 1.21. Still for that read-out and setting: under `C=CCNC(=O)[C@@H]1[C@H]2C(=O)O[C@H](c3ccccc3)[C@H](c3ccccc3)N2[C@H](c2ccccc2OCCO)[C@@]12C(=O)N(C(=O)OCCOC)c1ccccc12` stands 1.2; under `CC1(C)[C@@H]2CC(C(O)C3C=CC4C(=O)N(c5ccccc5)C(=O)C4N3Nc3ccc([N+](=O)[O-])cc3)=C[C@H]1C2` (stereo not given in full), 1.27; under `C=CCNC(=O)[C@H]1[C@@H]2C(=O)O[C@@H](c3ccccc3)[C@@H](c3ccccc3)N2[C@@H](c2ccccc2OCCO)[C@]12C(=O)Nc1ccc(C#CCC(C(=O)OC)C(=O)OC)cc12`, 1.26. On the same count and under the same terms, under `O=C1C2C=CC(C(O)c3cc(C(F)(F)F)cc(C(F)(F)F)c3)N(n3cnnc3)C2C(=O)N1Cc1ccccc1` (stereo not given) stands -0.269.

In turn, `COc1cc(NN2C(C(O)c3ccco3)C=CC3C(=O)N(c4ccccc4)C(=O)C32)cc(OC)c1OC` (stereo not given) returned a composite z-score of 1.06.

Compound `CN(C)CCCCCCNC(=O)[C@@H]1C[C@@H]2C(=O)N[C@@H](Cc3ccccc3)C(=O)N2[C@@H]1c1ccc(O)cc1` displayed a composite z-score of 1.23.

With `CC(C)NC(=O)[C@@]1(c2ccc([N+](=O)[O-])cc2)CC(=O)N(C2CCCCC2)[C@@H]1c1ccc(CO)cc1I`, the composite z-score was determined as 1.15. The same measure, in the same setting: under `C=CC[C@]1(C(=O)NCc2ccccc2)N=C(c2ccc(OCCCO)cc2)O[C@H]1c1ccccc1N=[N+]=[N-]` stands 1.22.

The target of the next test is Focal adhesion kinase 1 (Homo sapiens) (UniProt Q05397). Put plainly: PTK2 protein binding on printed compound slides – biochemical, small-molecule microarray, 635/667 nm fluorescence, BSA, DTT, primary screen (AID 1130).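 Also: composite of spot emission at 667 nm and signal to noise over triplicate slides.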 Conditions: 635 nm fluorescence, higher = more signal.
Focal adhesion kinase 1 (Homo sapiens), sequence (Q05397 whole entry, looked up): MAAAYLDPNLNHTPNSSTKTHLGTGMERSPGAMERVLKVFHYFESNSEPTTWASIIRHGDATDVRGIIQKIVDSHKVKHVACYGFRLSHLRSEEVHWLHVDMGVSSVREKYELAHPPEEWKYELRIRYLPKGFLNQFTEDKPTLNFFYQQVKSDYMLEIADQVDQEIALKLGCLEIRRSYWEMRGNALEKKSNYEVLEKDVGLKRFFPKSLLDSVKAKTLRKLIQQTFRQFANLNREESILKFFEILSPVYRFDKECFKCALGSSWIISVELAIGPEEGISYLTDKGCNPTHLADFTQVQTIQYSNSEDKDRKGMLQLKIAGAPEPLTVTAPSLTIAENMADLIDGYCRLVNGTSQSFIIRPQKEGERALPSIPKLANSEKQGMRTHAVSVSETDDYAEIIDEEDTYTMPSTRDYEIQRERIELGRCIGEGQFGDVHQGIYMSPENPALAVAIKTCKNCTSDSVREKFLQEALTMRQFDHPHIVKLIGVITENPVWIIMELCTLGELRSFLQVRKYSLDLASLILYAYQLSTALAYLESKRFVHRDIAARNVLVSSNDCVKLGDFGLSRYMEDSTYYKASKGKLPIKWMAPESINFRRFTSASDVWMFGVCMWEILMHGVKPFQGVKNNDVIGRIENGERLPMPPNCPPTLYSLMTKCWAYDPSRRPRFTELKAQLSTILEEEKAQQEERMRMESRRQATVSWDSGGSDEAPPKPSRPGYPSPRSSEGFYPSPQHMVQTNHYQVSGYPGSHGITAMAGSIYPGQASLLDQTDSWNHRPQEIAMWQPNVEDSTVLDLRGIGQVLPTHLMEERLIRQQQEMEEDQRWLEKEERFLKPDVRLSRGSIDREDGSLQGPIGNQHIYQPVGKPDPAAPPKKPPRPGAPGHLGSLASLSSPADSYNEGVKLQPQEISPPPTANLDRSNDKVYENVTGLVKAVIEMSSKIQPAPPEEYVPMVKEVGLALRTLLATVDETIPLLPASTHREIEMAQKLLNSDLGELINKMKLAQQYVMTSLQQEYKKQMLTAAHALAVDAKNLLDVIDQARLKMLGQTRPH
With `COc1ccc([C@H]2OC[C@@H]3C[C@@H](Cc4ccccc4)C(=O)N32)cc1`, the composite z-score was -0.181. Still for that read-out and setting: under `COCCCNC(=O)[C@@H]1c2ccccc2C(=O)N(Cc2ccccc2Cl)[C@H]1c1ccc(CO)cc1` stands 0.36; under `O=C1C2C=CC(C(O)c3cccc4ccccc34)N(Nc3ccccc3F)C2C(=O)N1c1ccccc1` (stereo not given), 0.792.

In turn, `COC(=O)[C@@]1(CCS(=O)(=O)c2ccccc2)N=C(c2ccc(OCCCO)cc2)O[C@H]1c1ccccc1CN=[N+]=[N-]` showed a composite z-score of 1.46. In the case of `C=C[C@H](OC)[C@@H](OC(=O)Nc1ccc(OC)cc1)c1ccc(O)c(F)c1`, the composite z-score is -0.585. Same read-out and setting: under `C=CCC(OC(C)=O)[C@@H]1[C@@H](N(Cc2ccc(-c3ccccc3)cc2)C(=O)c2cccc3ccccc23)c2cc(OCCCO)ccc2N1C(=O)c1ccc(-c2ccccc2)cc1` (stereo not given in full) stands 0.0082; under `C=CCOC(=O)[C@H]1[C@@H]2C(=O)O[C@@H](c3ccccc3)[C@@H](c3ccccc3)N2[C@@H](c2ccc(OCCOC(=O)[C@H]3C[C@H]4C(=O)N[C@@H](CCCC[N+](C)(C)C)C(=O)N4[C@H]3c3ccc(O)cc3)cc2)[C@]12C(=O)Nc1ccc(I)cc12`, 0.38. `COC(=O)[C@@]1(Cc2ccc(OC)cc2)[C@@H]2C(=CC(=O)[C@H]2CC(=O)C(=O)N2CCCC2)CN1C(=O)c1ccccc1` displayed a composite z-score of 0.528. `C[C@H]1NC(=O)[C@@]23C(=O)N[C@@H](Cc4ccccc4)C2[C@H](C)[C@@]2(C)O[C@H]2C3/C=C/C/C=C\CNC(=O)[C@@H]2CCCN2C1=O` (stereo not given in full) came in with a composite z-score of 0.0122. Same read-out and setting: under `O=C(OCc1ccccc1)C1=CCC2c3[nH]c4ccccc4c3C(=O)C1N2S(=O)(=O)c1ccccc1[N+](=O)[O-]` (stereo not given) stands -0.134; under `COC(=O)[C@@]1(Cc2ccc(OC)cc2)[C@H]2c3cc(C(=O)N4CCCC4)n(Cc4ccc(C)c(F)c4F)c3C[C@H]2CN1C(=O)c1ccccc1`, 1.32. For the compound `C=CCOC(=O)[C@H]1[C@@H]2C(=O)O[C@@H](c3ccccc3)[C@@H](c3ccccc3)N2[C@@H](c2ccc(OCCOC(=O)[C@H]3C[C@H]4C(=O)N[C@@H](CCCCNC(C)=O)C(=O)N4[C@H]3c3cccc(OCCO)c3)cc2)[C@]12C(=O)Nc1ccccc12`, the composite z-score is -0.333.

On to `CC(C)c1ccc(NN2C(C(O)c3ccc(B(O)O)cc3)C=CC3C(=O)N(c4ccccc4)C(=O)C32)cc1` (stereo not given), for which the composite z-score was found to be 0.581. Regarding `CCCC=C(CCC)[C@@H](NC(=O)c1cccs1)c1ccc(C(F)(F)F)cc1`, the composite z-score is -0.201. Compound `COc1ccc(C#Cc2ccc3c(c2)[C@]2(C(=O)N3)[C@H](C(=O)Nc3nc4ccccc4s3)[C@H]3C(=O)O[C@H](c4ccccc4)[C@H](c4ccccc4)N3[C@@H]2c2ccc(O)cc2)cc1` yielded a composite z-score of 0.289. In turn, `CCCCCCc1nc(-c2cc(C)c(OC)c(C)c2)cc2c1[Si](C(C)C)(C(C)C)OC2` displayed a composite z-score of 0.0497. In turn, `COCCOC(=O)N1C(=O)[C@@]2(c3cc(C#Cc4ccc(OC)cc4)ccc31)[C@H](c1ccccc1OCCO)N1[C@H](c3ccccc3)[C@H](c3ccccc3)OC(=O)[C@H]1[C@@H]2C(=O)NC[C@H](O)c1ccccc1` displayed a composite z-score of 0.824. With `COC(=O)C(CC#Cc1ccc2c(c1)[C@]1(C(=O)N2)[C@H](c2ccc(OCCO)cc2)N2[C@H](c3ccccc3)[C@H](c3ccccc3)OC(=O)[C@H]2[C@@H]1C(=O)N1CCc2cc(OC)c(OC)cc2C1)C(=O)OC`, the composite z-score was determined as 0.343. Compound `COCCOC(=O)N1C(=O)[C@@]2(c3cc(C#CCC(C(=O)OC)C(=O)OC)ccc31)[C@H](c1ccccc1OCCO)N1[C@H](c3ccccc3)[C@H](c3ccccc3)OC(=O)[C@H]1[C@@H]2C(=O)N1CCN(c2ncccn2)CC1` had a composite z-score of 0.966. Turning to `O=C(c1ccccc1)N1C(=O)[C@]2(COC(c3ccc(OCCCO)cc3)=N2)Cc2ccccc21`, the composite z-score amounted to 0.628. Compound `COc1ccc([Si](C)(C)[C@@H]2[C@@H](CCO)O[C@]3(C(=O)N(Cc4ccc(N(C=O)c5ccccc5)cc4)c4ccccc43)[C@H]2C)cc1` returned a composite z-score of 0.0744. Compound `O=C1c2ccccc2[C@](Cc2ccccc2I)(C(=O)NCC(F)(F)F)[C@H](c2ccc(CO)cc2)N1Cc1ccccc1Cl` yielded a composite z-score of 1.22.

With `COCCOC(=O)N1C(=O)[C@@]2(c3cc(C#CCCO)ccc31)[C@H](C(N)=O)[C@H]1C(=O)O[C@H](c3ccccc3)[C@H](c3ccccc3)N1[C@@H]2c1ccc(O)cc1`, the composite z-score was -0.167.

Take `C=C(CCCC)/C(=C/C[C@@H](OC(=O)c1ccncc1)c1ccc(OCCO)cc1)c1cc(C(=O)OC)ccc1OC`: the composite z-score was 0.0056.

For the compound `C=CCN1C(=O)[C@]2(O[C@H](CCn3cc([C@H](O)c4ccccc4)nn3)[C@@H]([Si](C)(C)c3ccc(OC)cc3)[C@@H]2C)c2ccccc21`, the composite z-score was -0.458. In the case of `[N-]=[N+]=NCc1ccccc1[C@@H]1OC(c2ccc(OCCCO)cc2)=N[C@]1(Cc1ccccc1)C(=O)NCC(O)CO` (stereo not given in full), the composite z-score worked out at 0.443. On the same count and under the same terms, under `COc1cc2c(cc1OC)CN(C(=O)[C@H]1[C@@H]3C(=O)O[C@@H](c4ccccc4)[C@@H](c4ccccc4)N3[C@@H](c3ccc(O)cc3)[C@]13C(=O)Nc1ccc(C#CCCO)cc13)CC2` stands 0.055; under `C=CCNC(=O)[C@@H]1[C@H]2C(=O)O[C@H](c3ccccc3)[C@H](c3ccccc3)N2[C@H](c2ccccc2OCCO)[C@@]12C(=O)N(C(=O)OCCOC)c1ccccc12`, -0.0723; under `CC1(C)[C@@H]2CC(C(O)C3C=CC4C(=O)N(c5ccccc5)C(=O)C4N3Nc3ccc([N+](=O)[O-])cc3)=C[C@H]1C2` (stereo not given in full), 0.368. Same read-out and setting: under `C=CCNC(=O)[C@H]1[C@@H]2C(=O)O[C@@H](c3ccccc3)[C@@H](c3ccccc3)N2[C@@H](c2ccccc2OCCO)[C@]12C(=O)Nc1ccc(C#CCC(C(=O)OC)C(=O)OC)cc12` stands 0.412; under `O=C1C2C=CC(C(O)c3cc(C(F)(F)F)cc(C(F)(F)F)c3)N(n3cnnc3)C2C(=O)N1Cc1ccccc1` (stereo not given), -0.176; under `COc1cc(NN2C(C(O)c3ccco3)C=CC3C(=O)N(c4ccccc4)C(=O)C32)cc(OC)c1OC` (stereo not given), 0.21. The same measure, in the same setting: under `CN(C)CCCCCCNC(=O)[C@@H]1C[C@@H]2C(=O)N[C@@H](Cc3ccccc3)C(=O)N2[C@@H]1c1ccc(O)cc1` stands 0.303.

Turning to `CC(C)NC(=O)[C@@]1(c2ccc([N+](=O)[O-])cc2)CC(=O)N(C2CCCCC2)[C@@H]1c1ccc(CO)cc1I`, the composite z-score was found to be 0.52. Still for that read-out and setting: under `C=CC[C@]1(C(=O)NCc2ccccc2)N=C(c2ccc(OCCCO)cc2)O[C@H]1c1ccccc1N=[N+]=[N-]` stands 0.618.
